Compound activity from PubChem.
This is a sample that favours compounds with a hit; in the whole collection about 12% have one here.
FMDV inh – High Throughput Screening for Foot and Mouth Disease Virus Antivirals; FMDV antiviral cell-based qHTS; Potency, µM (top dose mostly 57.9 µM), for the others: at the top dose activity change, negative = inhibition, hits mostly inhibitors; 1.2% of 410,000 active; AID 1159524, 2015; calls by dose curve; tested in HEK293T cells; further: read-out not given here; potency means the concentration at half of the fitted maximal effect; on the % scale 0 is the no-effect control and ±100 the full control effect; nearly all actives have a fitted effect of over 45% in size
Sm TGR inh – qHTS Assay for the Inhibitors of Schistosoma Mansoni Peroxiredoxins; Schistosoma mansoni thioredoxin glutathione reductase (TGR), Q962Y6; Potency, µM (titrated, usually from 114 µM), for inactives: at the top dose activity change, negative = inhibition, most hits filed as inhibitors; purified TGR, DTNB reduction, TNB absorbance 405 nm; 3% of 360,000 active; active means well fitted inhibition curve with a large enough effect; inconclusive means small, poorly fitted or top-dose-only effect; inactive means no such curve, though single readings can be large or run the other way; further: potency means the concentration at half of the fitted maximal effect; on the % scale 0 is the no-effect control and ±100 the full control effect; nearly all actives have a fitted effect of over 60% in size
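Kinetic colorimetric format: TGR-catalysed, NADPH-driven DTNB reduction monitored via TNB absorbance. Enzyme dispensed at 20 nM; compound exposure 15 min at room temperature before reaction start.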
Shiga toxin inh – A qHTS for Small Molecule Inhibitors of Shiga Toxin; Vero cells, Shiga toxin protein synthesis inhibition reporter; inhibition, % at 38.7 µM; 9.2% of 290,000 active; in the data active means inhibition mostly above about 28%, no sharp cut-off; inactive means mostly below about 43%; further: 0% is about no effect
Cycloheximide cs – Cycloheximide Counterscreen for Small Molecule Inhibitors of Shiga Toxin. 12% of 300,000 active. cell reporter, cycloheximide protein synthesis inhibition counterscreen. max response, %; in the data active means max response mostly above about 13%, no sharp cut-off; inactive means mostly below about 14%; further: read at 38.3 µM for the half of the compounds with a filed dose; 0% is about no effect
The depositor's hits bear a star.

Results for O=C(CCc1nc(-c2cccs2)no1)Nc1ccccc1[N+](=O)[O-] ?
FMDV inh: 12%; Sm TGR inh: -11%

Results for CCOC(=O)N/N=C/c1ccccc1OCc1ccc(Cl)cc1 ?
FMDV inh: -11%; Sm TGR inh: 4%; Shiga toxin inh: 50*; Cycloheximide cs: 34*

What do the screens show for `CCOc1ccc(CN2CCNC(=O)C2CC(=O)N(C)CC2CCOCC2)cc1` (configuration not stated)?
FMDV inh: 7%; Sm TGR inh: inconclusive; Shiga toxin inh: -11; Cycloheximide cs: -2

How did Cc1ccc(N(C(=O)Cn2nnc3ccccc32)C(C(=O)NCc2ccco2)c2ccc(C)o2)cc1 (configuration not stated) do in these assays?
FMDV inh: -3%; Sm TGR inh: inconclusive; Shiga toxin inh: 5; Cycloheximide cs: -3

What do the screens show for `O=C1OCCC1Sc1nnc(-c2ccc(Br)cc2)o1` (configuration not stated)?
FMDV inh: inconclusive; Sm TGR inh: -8%; Shiga toxin inh: -5; Cycloheximide cs: -4

Results for Cc1ccc2oc3nc(C)c(C(=O)O)cc3c(=O)c2c1 ?
FMDV inh: 23%; Sm TGR inh: 2%; Shiga toxin inh: 35; Cycloheximide cs: 41*

What do the screens show for `O=C(CCCc1ccccc1)Nc1ccccc1C(F)(F)F`?
FMDV inh: 24%; Sm TGR inh: -24%; Cycloheximide cs: 13*

Results for N#Cc1c(Cl)cccc1N1CCSCC1 ?
FMDV inh: -10%

What do the screens show for `CCC(C)(C)NC(=O)CCCSc1nc2ccccc2s1`?
FMDV inh: 11%; Sm TGR inh: 2%; Shiga toxin inh: 118*; Cycloheximide cs: 61*

Results for O=C1NCC(COCc2ccco2)O1 (configuration not stated) ?
Sm TGR inh: 45µM*; Shiga toxin inh: -18; Cycloheximide cs: -2

Results for COc1ccc2nc(NC(=O)CSc3nnc(-c4ccoc4C)n3C)sc2c1 ?
FMDV inh: 41%; Sm TGR inh: -10%; Shiga toxin inh: 80*; Cycloheximide cs: 46*

How did Cc1oc(-c2cccs2)nc1CS(=O)CC(=O)NCCc1ccccc1 (configuration not stated) do in these assays?
FMDV inh: 14%; Sm TGR inh: 10µM*; Shiga toxin inh: -3; Cycloheximide cs: -2

How did COc1ccc(/C=N/Nc2nc3ccccc3s2)cc1O do in these assays?
FMDV inh: -67%; Sm TGR inh: 7%; Shiga toxin inh: 68*; Cycloheximide cs: 33

What do the screens show for `CCS(=O)(=O)NCc1c(C)ncc2c1CCN(C(=O)c1ccc(F)cc1)C2`?
FMDV inh: -15%

What do the screens show for `CC(=O)c1ccc(NC(=O)c2sc3nc(N4CCOCC4)c4c(c3c2N)CCCC4)cc1`?
FMDV inh: 6%; Sm TGR inh: -3%; Shiga toxin inh: 65*; Cycloheximide cs: 21*

What do the screens show for `COC(=O)c1cc(-c2ccccc2)n[nH]1`?
FMDV inh: 47%; Sm TGR inh: -4%; Shiga toxin inh: 22; Cycloheximide cs: 10

Results for CCCCOCCCNc1ncnc2c1[nH]c1ccccc12 ?
FMDV inh: 11µM*; Sm TGR inh: 1%; Shiga toxin inh: -6; Cycloheximide cs: -3

How did CC(=O)c1cccc(NC(=O)Nc2ccc3c(c2)CCC3)c1 do in these assays?
FMDV inh: 12%; Sm TGR inh: 51%; Shiga toxin inh: 41*; Cycloheximide cs: 35*

What do the screens show for `Cc1nc2scc(-c3ccc(Cl)cc3)c2c(=O)n1N`?
FMDV inh: -18%; Sm TGR inh: 1%; Shiga toxin inh: 5; Cycloheximide cs: 3

Results for O=C(Nc1cccc(-c2csc(-c3ccccc3)n2)c1)c1cccs1 ?
Sm TGR inh: -3%; Shiga toxin inh: 19; Cycloheximide cs: 7

Results for COc1cc(C(=O)O/N=C(\N)c2cccc([N+](=O)[O-])c2)cc(OC)c1OC ?
FMDV inh: -6%; Sm TGR inh: 7%; Shiga toxin inh: 8; Cycloheximide cs: 6

Results for O=[N+]([O-])c1nn(-c2ccc3c(c2)OCCO3)n(O)c1=NC1CCN(Cc2ccccc2)CC1 ?
FMDV inh: 4%; Sm TGR inh: 6%; Shiga toxin inh: 9; Cycloheximide cs: 3

Results for O=C(Nc1ccc(N2CCN(C(=O)c3ccco3)CC2)c(Cl)c1)c1c(F)c(F)c(F)c(F)c1F ?
FMDV inh: 28µM*; Sm TGR inh: -15%; Shiga toxin inh: -4; Cycloheximide cs: -1

How did O=C(Nc1ccc(Br)cc1F)N1CCC2(CC1)Oc1ccccc1C(=O)N2Cc1ccccc1F do in these assays?
FMDV inh: -8%; Sm TGR inh: 6%
